The list is not random: actives were taken first. Their share in the collection is about 6.6%.
Mdm2-MdmX inh: inhibitors of human Mdm2-MdmX association, primary screen, cell-based, luminescence, split luciferase, SaOS-2, uHTS | Protein Mdm4 (Homo sapiens) + E3 ubiquitin-protein ligase Mdm2 (Homo sapiens), … | SaOS-2 split-luciferase Mdm2/MdmX complementation | inhibition, % at 8 µM | 330,000 tested, 3% active;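 active = inhibition of at least 50% at 8 µM in the primary screen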
Target sequence (O15151 whole entry, looked up): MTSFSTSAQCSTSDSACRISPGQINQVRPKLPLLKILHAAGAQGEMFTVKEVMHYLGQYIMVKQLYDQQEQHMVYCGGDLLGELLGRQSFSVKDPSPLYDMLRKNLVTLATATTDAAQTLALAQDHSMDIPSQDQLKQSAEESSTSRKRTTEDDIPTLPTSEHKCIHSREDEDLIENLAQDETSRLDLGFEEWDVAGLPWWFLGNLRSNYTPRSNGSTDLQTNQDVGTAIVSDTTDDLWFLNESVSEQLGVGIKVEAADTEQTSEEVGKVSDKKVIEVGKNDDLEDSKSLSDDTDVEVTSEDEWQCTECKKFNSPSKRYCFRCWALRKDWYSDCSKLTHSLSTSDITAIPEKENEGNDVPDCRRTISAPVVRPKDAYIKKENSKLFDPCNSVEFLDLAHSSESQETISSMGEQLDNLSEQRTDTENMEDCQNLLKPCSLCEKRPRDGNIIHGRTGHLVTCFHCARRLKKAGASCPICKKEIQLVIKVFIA
Target sequence (Q00987 whole entry, looked up): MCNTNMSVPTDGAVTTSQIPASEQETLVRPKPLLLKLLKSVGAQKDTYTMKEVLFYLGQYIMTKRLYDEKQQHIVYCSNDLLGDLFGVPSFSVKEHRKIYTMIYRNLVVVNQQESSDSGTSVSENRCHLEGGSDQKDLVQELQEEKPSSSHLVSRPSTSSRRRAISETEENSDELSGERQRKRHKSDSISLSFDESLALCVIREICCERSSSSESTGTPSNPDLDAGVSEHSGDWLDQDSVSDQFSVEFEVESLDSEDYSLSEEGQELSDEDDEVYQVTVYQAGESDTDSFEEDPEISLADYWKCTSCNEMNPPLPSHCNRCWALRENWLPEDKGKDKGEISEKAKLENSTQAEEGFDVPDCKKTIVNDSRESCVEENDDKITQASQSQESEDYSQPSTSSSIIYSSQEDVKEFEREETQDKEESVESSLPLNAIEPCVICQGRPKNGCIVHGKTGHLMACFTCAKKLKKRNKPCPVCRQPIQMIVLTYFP
MPTP inh: mitochondrial permeability transition pore inhibitors, primary screen, biochemical, isolated mouse mitochondria, absorbance; Ca2+ swelling absorbance, 30 min; inhibition, % at 10 µM; AID 602449, 2012; 360,000 tested, 1.4% active;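 active = inhibition of 50% or more, scaled per plate between neutral and stimulator controls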;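 also: 0% = DMSO wells given calcium and 100% = 1 mM EGTA wells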
Beta cell apopt: inhibitors of cytokine-induced beta cell apoptosis, primary screen, luminescence; INS-1E cytokine-induced death, ATP luminescence, 48 h; percent of positive-control rescue, neutral wells zero; protection from apoptosis, % (concentration not given with the values); 300,000 tested, 0.8% active;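 active = Every replicate reaches about 75%, or at least half do and their mean reaches it too, limit read from the data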;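 also: 0% = cytokine-treated negative control wells and 100% = positive control rescue; higher means more ATP so stronger rescue from cytokine killing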
CSC inhib: cancer stem cell viability inhibitors, primary screen, luminescence; cancer stem cell-like cells viability; inhibition, % at 7.5 µM; 300,000 tested, 1.1% active; AID 2717, 2010; in the data active = inhibition above about 75%; tested in HMLE shEcad cells
GRIN3A LBD mod: binders of NR3A ligand-binding domain, primary screen, biophysical, differential scanning fluorimetry, uHTS. Glutamate receptor ionotropic, NMDA 3A (GRIN3A) ligand-binding domain. NR3A LBD differential scanning fluorimetry, Tm shift; 0% = protein alone, 100% = glycine-bound protein. Tm shift relative to glycine control, % at 25 µM. 340,000 tested, 2.5% active;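 active = melting temperature shift of at least 10% of the positive control shift, at one fixed dose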
Gli-Sufu block: Gli-Sufu pathway antagonists, primary screen, luciferase luminescence, Sufu-KO-LIGHT cells, uHTS | 340,000 tested, 0.74% active | Sufu-KO-LIGHT fibroblasts, Gli luciferase reporter luminescence | inhibition, % at 5 µM;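 active = inhibition above about 55%, limit read from the data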;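 also: 0% = DMSO-treated cells and 100% = wells with medium but no cells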
Mdm2 MdmX conf: Mdm2-MdmX complex disruptors, retested hits, confirmation, luminescence, single concentration; shares compounds with Mdm2-MdmX inh; Mdm2-MdmX binding, luminescent assay; inhibition, % at 8 µM; 10,000 tested, 55% active; AID 489028, 2010; in the data active = inhibition above about 40%
Full FLuc ctr: full-length luciferase signal inhibition, confirmation, counter-screen for Mdm2/MdmX interaction inhibitor project, cell-based, single concentration, SaOS-2 | SaOS-2 full-length luciferase counterscreen, luminescence | inhibition, % at 8 µM | 6,200 tested, 77% active | shares compounds with Mdm2-MdmX inh | AID 504607, 2011;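 active = mean inhibition at 8 µM reaching about 37%, which flags the compound as non-specific, limit read from the data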;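 also: p53-null SaOS-2 cells with luciferase driven by a doxycycline-inducible promoter; compound on cells about two nights before reading with doxycycline added after day one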
* hit, by the source's call; ? = inconclusive; / = no result given.

SMILES	Mdm2-MdmX inh	MPTP inh	Beta cell apopt	CSC inhib	GRIN3A LBD mod	Gli-Sufu block	Mdm2 MdmX conf	others
CCn1nc(NC(=O)Cc2ccc(OC)cc2)c2cc3cc(C)ccc3nc21	61.7*	2.1	7.6	-7.2	1.5	-2.1	5.0
CCOC1=C2CN(S(=O)(=O)c3ccc(C)cc3)[C@@H](c3ccccc3)C[C@H]2[C@H]2C(=O)N(c3ccccc3)C(=O)[C@H]2C1	/	0.1	/	/	/	/	/
CC(C)CNC(=O)c1ccccc1NC(=O)/C=C/c1cccc([N+](=O)[O-])c1	16.6	-2.6	-10.2	7.4	-0.6	-6.9	/
O=C(Nc1ccc(F)cc1)Nc1sccc1-c1nc2ccccc2s1	68.2*	43.6	17.2	10.1	30.5*	-4.0	35.5	Full FLuc ctr=68.6*
COc1cc(/C=N/Nc2nc(Nc3ccc(C)cc3)nc(-n3nc(C)cc3C)n2)cc(OC)c1OC	59.3*	2.8	51.1	0.6	-4.3	12.3	72.7*	Full FLuc ctr=62.0*
Cc1ccc(-c2nnc(SCC(=O)Nc3sc(C)c(C)c3C#N)n2C)cc1	49.4	-0.5	2.2	17.9	1.7	1.7	/
NC(=O)CSc1nc(C23CC4CC(CC(C4)C2)C3)nc2ccccc12	59.8*	-3.0	-8.0	55.3	-2.3	-5.2	37.6	Full FLuc ctr=44.8*
c1ccc(-c2csc(Nc3ccccn3)n2)cc1	-212.5	2.1	3.3	2.1	-4.1	-50.7	/
Cc1ccc2nc(N/N=C\c3ccc([N+](=O)[O-])o3)nc(-c3ccccc3)c2c1	66.8*	5.6	/	52.9	-8.3	-9.1	30.0
COC(=O)/C=C1\OCc2ccccc21	/	1.1	/	/	/	/	/
CC(=O)NCCc1ccc(C(=O)COC(=O)c2cc(C)oc2C)cc1	-1.1	-0.6	5.3	-7.9	2.0	0.6	/
C/C(=N\NC(=O)c1ccn(C)n1)c1ccc(NC(=O)C2CCCC2)cc1	-22.8	-0.5	-1.5	14.3	-1.9	1.5	/
Cc1cc(N/N=C/c2ccc(O)cc2O)c2ccccc2n1	-0.3	1.2	-3.4	-2.2	0.0	-13.1	/
CCOC(=O)COc1ccc2c3c(c(=O)oc2c1C)CCC3	1.4	9.4	0.3	-4.0	2.1	10.8	/
C=CCn1c(=O)c(C(=O)Nc2cccnc2)c(O)c2ccccc21	68.5*	34.6	-1.5	30.1	-0.5	3.1	2.8
CN(CC(=O)Nc1cccc(F)c1)CC(=O)Nc1ccc(Cl)cc1[N+](=O)[O-]	6.2	1.0	-5.2	9.7	-0.9	4.2	/
O=C(CCCN1CCC(O)(c2cccc(C(F)(F)F)c2)CC1)c1ccc(F)cc1	29.8	4.0	-3.2	-0.5	0.0	2.5	/
O=C(NCc1ccccc1Cl)[C@H]1CCCN1C(=O)[C@H]1CCCN1C(=O)c1cccs1	/	-1.7	/	/	/	/	/
O=C(NC(=O)N1CCN(c2cccc(Cl)c2)CC1)c1ccccc1	6.9	-0.5	4.7	58.0	-13.1	9.0	/
CC1=C(C(=O)N(C)C)CC(CC(=O)NCCCCc2ccccc2)C(=O)N1Cc1ccccc1 (stereo not given)	/	-0.2	/	/	/	/	/
NC(=O)c1ccc(NC(=O)C#Cc2ccccc2)cc1	85.1*	-0.4	-3.8	38.3	5.4	14.9	77.1*	Full FLuc ctr=51.2*
CN(Cc1ccc(C(C)(C)C)cc1)C(=O)Cc1ccc(S(=O)(=O)N2CCOCC2)s1	-19.0	-0.4	1.9	/	1.4	4.1	/
CC1=CC(C)(C)Nc2ccc(OC(=O)CN3C(=O)CCC3=O)cc21	55.4*	-0.2	/	/	-0.1	6.0	11.4
CCOC(=O)c1c(C)n(-c2ccc(C)cc2)c2ccc(O)c(CN(C)C)c12	54.5*	9.8	44.7	1.4	-1.9	21.1	39.5	Full FLuc ctr=66.1*
COC(=O)N1C(=O)[C@@](c2ccccc2)(C(C)C)N1C(=O)OC	54.6*	1.0	-0.3	16.2	-2.5	-1.5	31.2
SMILES	Mdm2-MdmX inh	MPTP inh	Beta cell apopt	CSC inhib	GRIN3A LBD mod	Gli-Sufu block	Mdm2 MdmX conf	others
COCCCNC(=O)c1c(N)n(/N=C/c2ccccn2)c2nc3ccccc3nc12	32.1	-2.5	/	/	-14.2	-11.1	/
Cc1cc(N2CCN(C)CC2)nc2ccc(NC(=S)N3CCN(c4ccc(F)cc4)CC3)cc12	94.2*	-0.4	-3.3	?	-0.5	2.3	21.4
CCCOc1ccc(C(=O)NNC(=S)NC(=O)c2cccs2)cc1	60.1*	39.4	41.4	48.5	-8.9	18.7	37.1
O=C(Cc1ccc(Cl)cc1)NN1C(=O)c2ccccc2C1=O	-15.6	1.2	-7.6	-3.6	-0.3	4.6	/
CCOc1ccc(-n2c(SCC(=O)Nc3ccccc3CC)nc3n[nH]c(C)c3c2=N)cc1	43.4	/	29.8	2.2	/	/	/
CCCc1c(C(=O)N/N=C/c2ccc3c(c2)OCO3)nnn1-c1nonc1N	/	0.1	/	/	/	/	/
Oc1ccc(Cn2ccnc2)c2cccnc12	3.8	0.9	-3.5	/	-1.8	7.1	/
COc1cccc(NC(=O)COC(=O)c2c3c(nc4ccccc24)CCC(C)C3)c1 (stereo not given)	79.0*	7.4	1.2	19.0	18.6*	10.0	63.8*	Full FLuc ctr=64.0*
COc1ccc(NC(=O)Cn2nnc(C(=O)NCc3ccc(C)cc3)c2N)cc1Cl	53.2*	1.2	/	-14.4	17.4*	-5.5	31.9
COc1ccc(-c2cc(C(=O)N/N=C/c3sccc3C)c3ccccc3n2)c(OC)c1	88.2*	0.2	11.3	48.7	-1.8	3.7	87.4*	Full FLuc ctr=31.4
CCC(=O)Nc1cc(ON=C(C)C)cc([N+](=O)[O-])c1	/	1.8	-4.5	-3.6	-2.0	2.5	/
COc1ccc(-c2cc3c(=O)n(CC(=O)NCc4ccc(Cl)cc4)ncn3n2)cc1	63.7*	-2.0	13.8	2.7	3.0	-39.8	5.7
CN(C)C(CNC(=O)Cc1cccc(C(F)(F)F)c1)c1ccccc1 (stereo not given)	-6.2	0.1	-8.4	-2.8	-1.7	4.2	/

Bioassay records deposited in PubChem by several laboratories.
